Results from the supplement of paper PMC10849652.
About 8,800 targets were measured; listed, in parts, are those with a hit and a random draw of the rest. About 0.5% of all pairs of compound and target were hits. A number with no mark means an inactive call.

Chain of UniProt O76039 (O76039 whole entry, looked up): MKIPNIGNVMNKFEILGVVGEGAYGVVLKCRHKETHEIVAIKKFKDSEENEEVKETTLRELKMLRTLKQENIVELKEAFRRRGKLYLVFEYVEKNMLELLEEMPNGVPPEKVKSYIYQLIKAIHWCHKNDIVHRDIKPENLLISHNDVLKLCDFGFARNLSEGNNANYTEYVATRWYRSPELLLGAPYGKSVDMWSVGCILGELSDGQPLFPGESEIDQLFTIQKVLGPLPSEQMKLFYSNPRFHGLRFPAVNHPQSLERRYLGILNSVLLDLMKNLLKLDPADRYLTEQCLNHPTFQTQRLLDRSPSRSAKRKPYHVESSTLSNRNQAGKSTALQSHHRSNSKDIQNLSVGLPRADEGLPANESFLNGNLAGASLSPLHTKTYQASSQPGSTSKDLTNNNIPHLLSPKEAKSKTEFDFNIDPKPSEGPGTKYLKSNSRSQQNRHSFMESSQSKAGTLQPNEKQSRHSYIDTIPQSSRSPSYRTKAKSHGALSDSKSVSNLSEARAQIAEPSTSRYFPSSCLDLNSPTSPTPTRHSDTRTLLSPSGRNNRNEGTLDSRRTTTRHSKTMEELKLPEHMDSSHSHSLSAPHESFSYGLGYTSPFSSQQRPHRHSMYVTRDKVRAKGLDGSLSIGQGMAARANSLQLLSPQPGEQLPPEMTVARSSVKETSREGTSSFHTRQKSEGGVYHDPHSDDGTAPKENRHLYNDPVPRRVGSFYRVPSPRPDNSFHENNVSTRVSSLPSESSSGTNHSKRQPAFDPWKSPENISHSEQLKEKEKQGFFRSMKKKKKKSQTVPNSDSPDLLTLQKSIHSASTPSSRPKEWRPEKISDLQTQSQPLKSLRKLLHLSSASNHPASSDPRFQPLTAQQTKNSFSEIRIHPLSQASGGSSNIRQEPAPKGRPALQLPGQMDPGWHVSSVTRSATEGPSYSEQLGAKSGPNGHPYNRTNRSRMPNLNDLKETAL
Chain of UniProt Q5U623 (Q5U623 whole entry, looked up): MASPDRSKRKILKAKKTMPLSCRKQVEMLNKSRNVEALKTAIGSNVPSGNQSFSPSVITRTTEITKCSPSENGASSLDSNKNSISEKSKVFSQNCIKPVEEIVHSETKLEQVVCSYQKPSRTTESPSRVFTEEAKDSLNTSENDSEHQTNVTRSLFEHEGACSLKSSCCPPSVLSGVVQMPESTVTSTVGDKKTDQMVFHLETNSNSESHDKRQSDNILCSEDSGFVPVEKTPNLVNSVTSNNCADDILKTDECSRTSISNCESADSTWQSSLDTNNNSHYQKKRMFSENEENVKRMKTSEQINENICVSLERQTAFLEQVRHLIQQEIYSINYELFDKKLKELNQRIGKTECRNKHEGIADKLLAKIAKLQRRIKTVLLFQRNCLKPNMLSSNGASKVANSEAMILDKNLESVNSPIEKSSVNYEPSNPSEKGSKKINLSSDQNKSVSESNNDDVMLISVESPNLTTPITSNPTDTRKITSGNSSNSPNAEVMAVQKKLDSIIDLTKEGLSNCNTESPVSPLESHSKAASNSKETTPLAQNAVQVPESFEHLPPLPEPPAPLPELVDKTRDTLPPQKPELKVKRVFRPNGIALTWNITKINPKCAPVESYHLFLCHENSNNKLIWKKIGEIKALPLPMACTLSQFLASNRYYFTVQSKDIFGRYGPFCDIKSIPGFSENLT
Chain of UniProt Q9Y297 (Q9Y297 whole entry, looked up): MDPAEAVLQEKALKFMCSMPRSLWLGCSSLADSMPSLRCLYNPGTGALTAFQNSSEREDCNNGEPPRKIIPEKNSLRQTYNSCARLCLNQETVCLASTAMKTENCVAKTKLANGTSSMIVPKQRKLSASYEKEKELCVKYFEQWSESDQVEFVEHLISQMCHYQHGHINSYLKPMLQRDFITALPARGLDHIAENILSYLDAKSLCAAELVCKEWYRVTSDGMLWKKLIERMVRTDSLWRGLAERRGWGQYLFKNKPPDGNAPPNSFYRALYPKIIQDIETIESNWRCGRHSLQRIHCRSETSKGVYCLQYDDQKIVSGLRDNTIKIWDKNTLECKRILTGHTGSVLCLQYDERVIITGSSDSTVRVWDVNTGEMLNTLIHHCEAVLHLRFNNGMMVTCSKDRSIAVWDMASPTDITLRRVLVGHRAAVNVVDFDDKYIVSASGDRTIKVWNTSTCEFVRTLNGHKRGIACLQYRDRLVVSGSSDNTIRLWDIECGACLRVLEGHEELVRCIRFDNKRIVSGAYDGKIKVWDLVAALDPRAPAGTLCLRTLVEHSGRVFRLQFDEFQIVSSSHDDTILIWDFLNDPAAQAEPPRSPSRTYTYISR
Chain of UniProt Q8IYX8 (Q8IYX8 whole entry, looked up): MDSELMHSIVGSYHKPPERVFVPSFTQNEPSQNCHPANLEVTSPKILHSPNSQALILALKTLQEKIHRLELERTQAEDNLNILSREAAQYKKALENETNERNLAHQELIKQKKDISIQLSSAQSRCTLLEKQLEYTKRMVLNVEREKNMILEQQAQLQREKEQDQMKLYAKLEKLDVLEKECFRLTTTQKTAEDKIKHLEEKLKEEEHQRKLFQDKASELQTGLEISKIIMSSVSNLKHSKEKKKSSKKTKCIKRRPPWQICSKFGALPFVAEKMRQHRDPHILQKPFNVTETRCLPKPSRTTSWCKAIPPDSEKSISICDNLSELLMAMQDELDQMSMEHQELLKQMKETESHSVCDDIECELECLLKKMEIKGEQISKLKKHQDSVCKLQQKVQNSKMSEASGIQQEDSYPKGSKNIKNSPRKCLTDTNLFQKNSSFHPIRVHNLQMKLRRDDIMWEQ
Chain of UniProt O95260 (O95260 whole entry, looked up): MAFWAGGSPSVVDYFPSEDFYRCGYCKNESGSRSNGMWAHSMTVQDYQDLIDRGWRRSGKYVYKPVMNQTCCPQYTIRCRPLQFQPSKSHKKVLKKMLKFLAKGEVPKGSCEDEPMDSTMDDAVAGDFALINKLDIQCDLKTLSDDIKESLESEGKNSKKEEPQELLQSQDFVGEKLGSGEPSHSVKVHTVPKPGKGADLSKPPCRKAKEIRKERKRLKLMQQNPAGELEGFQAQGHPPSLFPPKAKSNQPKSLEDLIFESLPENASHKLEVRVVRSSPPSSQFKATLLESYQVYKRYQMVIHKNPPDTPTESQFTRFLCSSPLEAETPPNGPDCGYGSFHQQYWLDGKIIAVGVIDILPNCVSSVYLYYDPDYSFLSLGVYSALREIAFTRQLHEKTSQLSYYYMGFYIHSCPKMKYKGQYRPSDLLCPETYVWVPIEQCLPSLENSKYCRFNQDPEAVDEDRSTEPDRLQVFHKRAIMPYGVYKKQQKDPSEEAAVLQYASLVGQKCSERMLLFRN
Chain of UniProt P33681 (P33681 whole entry, looked up): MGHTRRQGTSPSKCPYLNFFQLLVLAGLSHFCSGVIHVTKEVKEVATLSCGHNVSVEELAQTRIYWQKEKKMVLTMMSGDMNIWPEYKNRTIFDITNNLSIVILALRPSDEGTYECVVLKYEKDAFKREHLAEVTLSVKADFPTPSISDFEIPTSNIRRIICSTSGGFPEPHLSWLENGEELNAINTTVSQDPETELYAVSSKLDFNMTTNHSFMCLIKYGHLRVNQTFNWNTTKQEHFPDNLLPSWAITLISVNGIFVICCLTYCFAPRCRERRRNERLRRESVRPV
Chain of UniProt Q86Y37 (Q86Y37 whole entry, looked up): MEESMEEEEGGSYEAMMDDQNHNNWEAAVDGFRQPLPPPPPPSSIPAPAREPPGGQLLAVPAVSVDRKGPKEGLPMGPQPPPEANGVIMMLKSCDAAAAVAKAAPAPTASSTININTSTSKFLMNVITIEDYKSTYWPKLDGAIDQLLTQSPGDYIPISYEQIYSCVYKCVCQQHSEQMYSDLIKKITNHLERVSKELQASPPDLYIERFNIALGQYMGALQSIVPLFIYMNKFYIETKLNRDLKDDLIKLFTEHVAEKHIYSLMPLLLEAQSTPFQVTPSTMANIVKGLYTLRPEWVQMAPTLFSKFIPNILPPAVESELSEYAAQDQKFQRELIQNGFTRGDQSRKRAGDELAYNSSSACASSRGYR
Chain of UniProt Q8NDD1 (Q8NDD1 whole entry, looked up): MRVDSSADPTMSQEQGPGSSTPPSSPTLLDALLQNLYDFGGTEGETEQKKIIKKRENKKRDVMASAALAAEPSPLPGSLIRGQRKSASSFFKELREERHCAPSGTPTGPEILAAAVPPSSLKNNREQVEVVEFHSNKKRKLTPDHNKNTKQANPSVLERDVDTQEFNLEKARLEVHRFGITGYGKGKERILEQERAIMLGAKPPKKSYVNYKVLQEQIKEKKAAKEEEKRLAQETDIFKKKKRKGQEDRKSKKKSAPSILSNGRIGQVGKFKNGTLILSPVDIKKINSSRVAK
Chain of UniProt P30281 (P30281 whole entry, looked up): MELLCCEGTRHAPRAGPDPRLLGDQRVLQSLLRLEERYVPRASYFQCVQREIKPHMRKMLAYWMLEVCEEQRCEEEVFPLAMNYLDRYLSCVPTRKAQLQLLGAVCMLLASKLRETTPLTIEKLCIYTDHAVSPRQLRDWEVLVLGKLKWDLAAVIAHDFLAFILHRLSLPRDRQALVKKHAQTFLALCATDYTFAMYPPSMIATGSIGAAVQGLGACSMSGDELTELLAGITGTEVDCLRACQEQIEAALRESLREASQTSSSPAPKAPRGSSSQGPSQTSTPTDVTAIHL
Chain of UniProt A8MTT3 (A8MTT3 whole entry, looked up): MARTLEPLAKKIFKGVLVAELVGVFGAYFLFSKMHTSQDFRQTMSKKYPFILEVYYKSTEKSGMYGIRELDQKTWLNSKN
Chain of UniProt Q7Z4R8 (Q7Z4R8 whole entry, looked up): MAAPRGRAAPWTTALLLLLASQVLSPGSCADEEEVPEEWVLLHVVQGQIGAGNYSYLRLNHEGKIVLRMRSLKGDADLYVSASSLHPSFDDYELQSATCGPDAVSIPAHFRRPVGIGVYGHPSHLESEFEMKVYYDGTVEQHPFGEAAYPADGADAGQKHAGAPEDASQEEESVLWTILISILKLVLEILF
Chain of UniProt Q12983 (Q12983 whole entry, looked up): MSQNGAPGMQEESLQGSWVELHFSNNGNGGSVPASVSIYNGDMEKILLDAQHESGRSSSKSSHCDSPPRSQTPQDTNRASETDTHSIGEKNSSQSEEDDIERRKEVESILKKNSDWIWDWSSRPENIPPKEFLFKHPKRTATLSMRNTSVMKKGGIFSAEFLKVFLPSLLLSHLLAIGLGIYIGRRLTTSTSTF

These targets were tested with c1ccc([C@@H]2C[C@H]2NC2CCNCC2)cc1 (assay: log2 fold change, soluble protein after heating vs DMSO (PISA); higher = thermal stabilisation; K562 lysate, 10 uM; active = over 0.2 and 3.5 SD of the protein, either way, in both replicates (recomputed)).
How it was run: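 Values give the log-two fold change in thermal stability against solvent controls, from duplicates. Crude K562 extract at 1 mg/mL protein, made by dounce homogenisation in PBS pH 7.4 with 1 mM MgCl2, was treated with 10 μM compound for 30 min. After 3 min heating across 48°C-58°C, aliquots were pooled, adjusted to 0.5% NP-40 at 4°C and centrifuged at 21,000xg for 90 min. The supernatant was measured by TMTpro 16plex LC-MS/MS with channel sums equalised.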
In the case of CEP57L1 (UniProt Q8IYX8), the log2 fold change is reported as 0.099.
Work on CDK11A (UniProt Q9UQ88) yielded a log2 fold change of 0.
Target CEBPZOS (UniProt A8MTT3) has a log2 fold change of 0.018.
For BCORL1 isoform 3 (UniProt Q5H9F3), the log2 fold change was -0.382.
C1orf131 isoform 5 (UniProt Q8NDD1) was tested, and the log2 fold change was -0.108.
CASC1 (UniProt Q6TDU7) gave a log2 fold change of 0.046.
For BICRA (UniProt Q9NZM4), the log2 fold change was -0.142.
C15orf39 (UniProt Q6ZRI6) gave a log2 fold change of 0.161.
BNIP3 (UniProt Q12983) gave a log2 fold change of -0.074.
CACUL1 (UniProt Q86Y37) was tested, and the log2 fold change was 0.111.
CENPV (UniProt Q7Z7K6) showed a log2 fold change of 0.166.
Target C3AR1 (UniProt Q16581) has a log2 fold change of -0.083.
With CARHSP1 (UniProt H3BNU9) the log2 fold change was 0.094.
ATE1 (UniProt O95260) showed a log2 fold change of -0.125.
Work on CD80 (UniProt P33681) yielded a log2 fold change of 0.048.
BTRC (UniProt Q9Y297) gave a log2 fold change of -0.048.
Target C9orf72 (UniProt Q96LT7) has a log2 fold change of 0.002.
BUD13 (UniProt Q9BRD0) showed a log2 fold change of 0.029.
Target ATF7IP2 (UniProt Q5U623) has a log2 fold change of 0.017.
Target BMT2 (UniProt Q1RMZ1) has a log2 fold change of 0.123.
Target CHD9 (UniProt Q3L8U1) has a log2 fold change of 0.232.
For CCND3 (UniProt P30281), the log2 fold change was -0.023.
With C6orf120 (UniProt Q7Z4R8) the log2 fold change was 0.137.
BBS7 (UniProt Q8IWZ6) showed a log2 fold change of 0.181.
For C8orf88 (UniProt P0DMB2), the log2 fold change was -0.002.
In the case of BAHCC1 (UniProt Q9P281), the log2 fold change is reported as -0.696 (active).
CDKL5 (UniProt O76039) gave a log2 fold change of -0.132.
CEP295 isoform 3 (UniProt Q9C0D2) was tested, and the log2 fold change was 0.024.
Work on CAD (UniProt H7BZB3) yielded a log2 fold change of -0.003.
